Source: PubChem BioAssay
Only some compounds are listed: those with a hit (about 3.5% of all), similar ones and a draw of the others.
Pf apPOL block – Pf-apPOL DNA polymerase inhibition; 210,000 tested, 0.25% active; inhibition, % at 10 µM; AID 1794808; Recombinant Pf-apPOL, molecular beacon fluorescence, 1.5 h
mHTT CaM bind – inhibitors of human mutant huntingtin-calmodulin interaction; AlphaScreen His-mHTT/GST-CaM binding, luminescence; inhibition, % at 15 µM; 190,000 tested, 3.6% active; AID 1671202;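 also: 0% = both proteins with DMSO and 100% = one protein alone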
* marks the source's active call; other numbers are inactive results; nt = not tested or not shown. Rule as the data show it: active = inhibition above about 50%; inactive = the rest.

SMILES | Pf apPOL block | mHTT CaM bind
Cc1ccc(C(=O)N2CCCC(c3ccnc(Nc4ccccc4)n3)C2)s1 (stereo not given) | -2 | 61*
Brc1ccc2c(c1)C1C=CCC1C(c1ccncc1)N2 (stereo not given) | -7 | 95*
COc1cc(OC)cc(C(=O)N2CCN(c3cccc(Cl)c3C)C(=O)C2C)c1 (stereo not given) | 1 | 0
O=C(Cc1cccs1)N1CCC(Oc2nc3ccc(F)cc3s2)CC1 | -16 | 16
Clc1ccc(C2CC(c3ccc(Br)cc3)Nc3ncnn32)cc1 (stereo not given) | -6 | 59*
CN(CC(=O)N1CCCC1)S(=O)(=O)c1ccc2[nH]c3c(c2c1)CCCC3 | -1 | 1
CCN(CCCNC(=O)C1CCCN(S(=O)(=O)N2CCCC2)C1)c1cccc(C)c1 (stereo not given) | -27 | 36
Cc1ccc(C2=NN3C(C2)c2ccccc2OC3c2ccccc2)o1 (stereo not given) | -8 | 30
COc1ccc(C(=O)N2CCC(n3c(-c4ccco4)nc4cccnc43)C2)cc1OC (stereo not given) | -6 | 34
O=C(Nc1ccc(N2CCCCC2)cc1)c1ccccc1 | -19 | nt
Cc1ccc(OCC(=O)N2CCN(c3nc(CN4CCCCC4)cs3)CC2)cc1 | 1 | 38
Cc1cccc(C2=N[C@@H](CC(C)C)CO2)c1 | -4 | -14
COc1ccc(-c2cn3ccn(-c4ccc(F)cc4)c(=O)c3n2)cc1 | 0 | -8
CN(C)c1ncncc1N1CCC(C(=O)N2CCCC2)CC1 | 4 | -5
Cc1ccc(C(=O)N2CCC(n3c(-c4ccco4)nc4cccnc43)C2)cc1 (stereo not given) | -2 | 14
Cc1ccc(S(=O)(=O)N2CCC(c3noc(-c4cccc(F)c4)n3)CC2)cc1F | -2 | -4
O=C(NCCOc1ccc(-c2ccccn2)nn1)c1cccs1 | -15 | 100*
O=C(Cn1cnc([N+](=O)[O-])n1)Nc1cc(Oc2cccnc2)cc([N+](=O)[O-])c1 | 2 | 6
CC1C(=O)N(c2ccc(F)cc2)CCN1C(=O)c1ccccc1Cl (stereo not given) | -2 | 1
OCCNc1nc(NN2CCOCC2)nc2c1cnn2-c1ccc(Cl)cc1 | 0 | 5
O=C(NCCOc1ccc(-c2ccccn2)nn1)c1ccco1 | -9 | 100*
CN(C)c1ccc(CNC(=O)CN2CCN(C(=O)Nc3ccc(Cl)cc3)CC2=O)cc1 | -4 | 8
Cc1ccc(NC(=O)N2CCCC(CCC(=O)N3CCOCC3)C2)cc1 (stereo not given) | -6 | 1
O=C1CCN(CCc2ccccc2)CCN1[C@H](COc1ccccc1)Cc1ccccc1 | -4 | 98*
C=CCn1c(=N)n(CC(=O)c2ccc(-c3ccccc3)cc2)c2ccccc21 | -2 | 52*
SMILES | Pf apPOL block | mHTT CaM bind
O=C(NCCc1ccccc1)[C@@H]1CC=C[C@@H]2CCN(Cc3ccc(Cl)c(Cl)c3)C(=O)[C@@H]21 | -9 | 100*
COc1ccccc1-n1ccn2cc(-c3cc(C)ccc3C)nc2c1=O | -12 | -2
O=C(NCc1ccco1)c1ccc(NC(=O)N2CC3CCCN3c3ccccc32)cc1 (stereo not given) | 1 | 15
O=C(CC1Nc2cccc3cccc(c23)NC1=O)Nc1cccc(C(F)(F)F)c1 (stereo not given) | 1 | 51*
Cc1ccc(C(=O)CN2C(C(=O)c3ccccc3)=C(N(C)C)c3ccccc3S2(=O)=O)c(C)c1 | 4 | 55*
COC(=O)c1ccc(C=C2Oc3c(ccc(O)c3CN3CCCCC3C)C2=O)cc1 (stereo not given) | -28 | 52*
CCCN=C(NS(=O)(=O)c1ccc(F)cc1)c1ccccc1 | 4 | 6
Brc1ccc(CNc2ccc3c(c2)ncn3-c2ccccc2)cc1 | 24 | 95*
CC(=O)Nc1nc(-c2ccc(C(C)(C)C)cc2)nc2c1c(=O)oc1ccccc12 | 3 | 2
CCOc1ccc(C2NC(=O)c3c(sc4c3CCN(C)C4)N2)c(O)c1 (stereo not given) | -5 | 3
COc1cccc(/C=C2\C(=O)NN(c3ccccc3)C2=O)c1 | 2 | 6
CC1C(=O)N(Cc2cn(Cc3ccco3)nn2)CCS(=O)(=O)N1Cc1ccc(-c2ccncc2)cc1 (stereo not given) | 9 | 30
CN(C)c1ccc(C=C2c3cc([N+](=O)[O-])cc([N+](=O)[O-])c3-c3c2cc([N+](=O)[O-])cc3[N+](=O)[O-])cc1 | -1 | 44
Cc1ccc(CN2CCCN(c3ccc(NC(=O)c4cccs4)cc3)C2=O)cc1 | -2 | 11
COc1ccc(N2C=C(C#N)S(=O)(=O)c3ccc(Cl)cc32)cc1OC | 1 | -2
COc1ccc(C2C3=C(CC(C)(C)CC3=O)Nc3nc(-c4ccc(O)cc4)nn32)cc1 (stereo not given) | 2 | 50*
CS(=O)(=O)N1N=C(c2ccco2)CC1c1ccc2nccnc2c1 (stereo not given) | -8 | -10
Cc1cccc(CNC(=O)c2nn(C)c3c2CN(C(=O)c2cccc(Cl)c2)CC3)c1 | -9 | 76*
Cc1cccc(C(=O)N2CCc3c(c(C(=O)NCc4ccc5c(c4)OCO5)nn3C)C2)c1 | -8 | 62*
COc1ccc2[nH]cc(CCN3CC(C(=O)Nc4nnc(C(C)(C)C)s4)CC3=O)c2c1 (stereo not given) | -2 | 14
CN(C)Cc1cc(Cl)ccc1O | 2 | -3
O=C(NCc1ccccc1)NCC(O)c1ccc(C(F)(F)F)cc1 (stereo not given) | -33 | -10
O=C(CCc1ccccc1)N1CCc2c(nc3cc(-c4ccccc4)[nH]n3c2=O)C1 | 8 | 72*
CCOC1=CC(=Cc2c(N)n3nc(COc4ccccc4)sc3nc2=O)C=CC1=O | 0 | 31
O=S(=O)(c1ccc(F)cc1)N1CCC(N2CCCCC2)CC1 | -9 | 0
SMILES | Pf apPOL block | mHTT CaM bind
CSc1ccc(Cc2nnc(NC(=O)c3cccc(C(F)(F)F)c3)o2)cc1 | -212 | 40
Cc1ccccc1CNC(=O)c1ccc2ncnc(N3CCCCC3)c2c1 | -1 | 8
O=C(NCc1cccnc1)c1ccc2c(c1)ncn2-c1ccc(OCc2ccccc2)cc1 | -2 | 9
Cn1cnc2ccc(-c3noc(Cc4cccs4)n3)cc21 | 0 | 9
CN(C(=O)c1n[nH]c(=O)c2ccccc12)C1CCCCC1 | -3 | -2
CCn1cc2c3c(cccc31)CN(C(=O)NC(C)C)CC2 | -6 | -5
O=Nc1ccc(NOC(=O)/C=C/c2ccccc2)cc1 | -8 | 73*
O=C(Nc1ccc(N2CCCC2)cc1)c1ccccc1F | -5 | 88*
COc1ccccc1C1=NN(C(=O)CN2CCOCC2)C(c2ccc(C)cc2)C1 (stereo not given) | -2 | 38
O=Cc1ccc(OCc2ccc([N+](=O)[O-])cc2)c(Cl)c1 | -10 | 5
Fc1ccc(C2Nc3ccccc3C3C=CCC32)cc1 (stereo not given) | 16 | 87*
COC(=O)C1CN(Cc2ccccc2)CCS(=O)(=O)N1Cc1ccc(C(F)(F)F)cc1 (stereo not given) | -2 | 87*
O=C(O)COc1ccc2c(c1)OC(=Cc1ccc(Cl)c(Cl)c1)C2=O | 63* | -5
Cc1cccc(NC(=O)N2CCC3(CC2)Nc2cc(F)ccc2-n2cccc23)c1C | -3 | 40
CCOc1cc(/C=C2/C(=O)ON=C2C)ccc1OCc1cccc(Cl)c1 | -6 | 99*
CNC(=O)c1cc2c(=O)n3ccccc3nc2n(CCN2CCOCC2)c1=N | 5 | -3
Cc1cccc(NC(=O)C2CCCN(C(=O)c3cccc(Cl)c3)C2)c1C (stereo not given) | -5 | 30
CCCCOc1ccc(S(=O)(=O)NCc2ccc3c(c2)OCO3)cc1 | -18 | -1
